This note sets out measurements from PubChem BioAssay AID1259415 (National Center for Advancing Translational Sciences (NCATS), 2018).

The campaign covered roughly 410,000 compounds. About 18,000 (4.4%) were called active. Inconclusive results (about 7%) are left out. The sample as a whole holds a higher share of actives than the screen did. Unmarked numbers belong to inactive results. Cut-off read from the data, not from the text of the source: active = activity change below about -60%; inconclusive = no clear call, values can overlap the other calls; inactive = above about -39%.
% is set by controls: 0 for no effect and ±100 for the full control effect.

The assay in a line: qHTS Assay for inhibitors of the human cytomegalovirus (HCMV). To be noted: HFF cells, HCMV-luciferase reporter, 72 h; at 57.5 µM; stronger effect = lower value. The essentials:
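Steps: HFFs plated, 16 h 37C; compounds added; HCMV-luciferase added to MOI 1 PFU/cell; 72 h 37C; OneGlo reagent, 5 min room temperature; luminescence read, normalized to controls.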
Regarding `CCC(C)Nc1oc(-c2ccc(COc3ccc(Cl)cc3)o2)nc1C#N` (centres undefined), the activity change, negative = inhibition was -28.6%.

As for `COc1cc(NS(=O)(=O)c2ccc3c(c2)OCC(C(=O)N2CCCC2)O3)cc(OC)c1` (centres undefined), the activity change, negative = inhibition was -21.9%.

Turning to `c1ccc2c(CSCc3nc4ccccc4[nH]3)cccc2c1`, the activity change, negative = inhibition was -92.5% (active).

For the molecule `Cc1cccc(N(Cc2ccccc2)C(=O)c2ccccc2F)c1`, the activity change, negative = inhibition is 1.73%.

Turning to `Cc1nn(C(C)C(=O)Nc2ccc(C(C)C)cc2)c(=O)c2c1sc1ccccc12` (centres undefined), the activity change, negative = inhibition is -9.99%.

Consider `COc1cccc(CNn2cn[nH]c2=S)c1OCc1ccccc1`, for which the activity change, negative = inhibition is -23.6%.

In the case of `c1ccc2c(c1)OCC(CNc1ncnc3nc[nH]c13)O2` (centres undefined), the activity change, negative = inhibition was -61.6% (active).

On to `CCOC(=O)[C@]12CCCC=C1N(Cc1ccc3c(c1)OCO3)C(=O)[C@H](CC(=O)NCc1cccs1)C2`, for which the activity change, negative = inhibition was 6%.

Consider `COc1ccc(OCC(=O)Nc2ccc(NC(=O)c3ccco3)c(C)c2)cc1`, for which the activity change, negative = inhibition was -98.9% (active).

On to `O=C(CCCN1C(=O)/C(=C/c2ccco2)SC1=S)Nc1ccccc1`, for which the activity change, negative = inhibition is -96.7% (active).

Regarding `COc1ccc(Cl)cc1NC(=O)CSc1nc(=O)[nH]c2c1CCCC2`, the activity change, negative = inhibition was 31.1%.

On to `O=C(CNC(=O)c1n[nH]c2ccccc12)Nc1cc(Cl)ccc1Cl`, for which the activity change, negative = inhibition is 12.1%.

Turning to `CCc1ccc2oc(-c3ccc(C)c(NC(=O)/C=C/c4ccco4)c3)nc2c1`, the activity change, negative = inhibition is 34.4%.

For the molecule `CNC(=O)/C(=C\C=C\c1ccccc1)NC(=O)c1ccc([N+](=O)[O-])cc1`, the activity change, negative = inhibition is 45.3%.

For the molecule `Cc1nc(SCC(=O)NC2CCCC2)[nH]c(=O)c1C`, the activity change, negative = inhibition was -10.8%.

Regarding `CCOC(=O)c1c(NC(=O)c2ccc(S(=O)(=O)N3CCCC(C)C3)cc2)sc2c1CCN(C(C)C)C2` (centres undefined), the activity change, negative = inhibition is -62.5% (active).

For `CCOC(=O)c1scc(-c2ccccc2)c1S(=O)(=O)Nc1ccccc1F`, the activity change, negative = inhibition was -9.83%.

On to `Nc1nnn(CC(=O)N/N=C/c2ccccc2)n1`, for which the activity change, negative = inhibition is -9.02%.

As to `CCOC(=O)c1ccc(NC(=O)CCn2cnnn2)cc1`, the activity change, negative = inhibition is 20.5%.

In the case of `Cc1cc(OCC(=O)Nc2ncn[nH]2)c(C)c(C)c1Br`, the activity change, negative = inhibition was 1.07%.

Turning to `Cc1ccc(C)c(S(=O)(=O)n2nc(C)c(S(=O)(=O)N3CCC(C)CC3)c2C)c1`, the activity change, negative = inhibition is -3.95%.

As to `CCC(C)Cn1c(O)cc2nn(-c3nc4ccccc4s3)c(=O)c-2c1C` (centres undefined), the activity change, negative = inhibition is -80.3% (active).

As for `CC1CN(C(=O)c2ccc3c(c2)OCO3)OC(c2ccccc2)O1` (centres undefined), the activity change, negative = inhibition was 26.2%.

Take `CC(=O)c1cccc(-c2cnc3c(NC=O)cc(-c4ccc(N5CCN(C)CC5)cc4)cn23)c1`: the activity change, negative = inhibition was 19.8%.

Turning to `Cc1ccc(-c2noc(CNC(=O)c3ccoc3C)n2)cc1`, the activity change, negative = inhibition is -11.6%.

For the molecule `CCOC(=O)N1CCN(Cc2nc3c(c(=O)n(C)c(=O)n3C)n2Cc2ccccc2)CC1`, the activity change, negative = inhibition was -2.17%.

Regarding `O=C(CSc1ncc(CO)n1Cc1ccc(F)cc1)NCc1ccco1`, the activity change, negative = inhibition was -7.64%.

With `Cc1ccc(-c2nn(CCC(=O)Nc3ccc(Cl)c(Cl)c3)c(=O)c3ccccc23)cc1`, the activity change, negative = inhibition was -16.5%.

For the molecule `COc1cccc(CNC(=O)Cn2c(=O)c3cccn3c3ccc(F)cc32)c1OC`, the activity change, negative = inhibition was 44.7%.

On to `CCOc1ccc(NC(=O)CCC(=O)N2CC(C)Oc3ccc(C)cc32)cc1` (centres undefined), for which the activity change, negative = inhibition is -10.3%.

Consider `Cc1ccc(S(=O)(=O)n2nc(-c3ccc(Cl)cc3)nc2NCc2ccccc2)cc1`, for which the activity change, negative = inhibition is 8.1%.

Regarding `O=S1(=O)CC(N2CCSCC2)CN1Cc1cn(Cc2cccc(Cl)c2)nn1` (centres undefined), the activity change, negative = inhibition is -0.598%.

Take `Cc1nc(Nc2ccc(S(=O)(=O)N3CCCC3)cc2)c2nnn(Cc3ccccc3)c2n1`: the activity change, negative = inhibition is -1%.

Turning to `O=C(NN=Cc1ccccc1O)NN=Cc1ccccc1O`, the activity change, negative = inhibition is -96.4% (active).

With `Cc1ccc(C(=O)N2c3ncnn3C3(CCCCC3)[C@@H]3CCCC[C@@H]32)cc1`, the activity change, negative = inhibition was -15.5%.

Take `Brc1ccc(Nc2c3c(nc4ncnn24)CCC3)cc1`: the activity change, negative = inhibition was -30.4%.

Take `CCc1cccc(NC(=O)c2cc(-c3ccccc3)n[nH]2)c1`: the activity change, negative = inhibition was 46.1%.

Take `Cn1cc(/C=C/c2nc3ccccc3c(=O)n2-c2ccccc2)c2ccccc21`: the activity change, negative = inhibition is 31.9%.

With `COc1ccc(OC)c(NC(=O)CN2CCCN(Cc3cc(C)ccc3C)S2(=O)=O)c1`, the activity change, negative = inhibition was 0%.

In the case of `CCOC(=O)c1ccc(NC(=O)c2ncn(-c3ccccc3)n2)cc1`, the activity change, negative = inhibition is 43.5%.

On to `CC(=O)Nc1cccc(NC(=O)CSc2nccn2Cc2ccc3c(c2)OCO3)c1`, for which the activity change, negative = inhibition was -12.3%.

As to `COc1ccc(N(C(=O)c2snc(C(N)=O)c2N)C(C(=O)NC2CCCC2)c2ccco2)cc1OC` (centres undefined), the activity change, negative = inhibition is -8.05%.

Consider `O=C(C[C@H]1C/C=C\C[C@@H](NC(=O)OCC2c3ccccc3-c3ccccc32)C(=O)O[C@@H](c2ccccc2)CNC1=O)N[C@H](CO)Cc1ccccc1`, for which the activity change, negative = inhibition was -86.9% (active).

Take `CCOc1ccc(CNCCSc2nnnn2C)cc1`: the activity change, negative = inhibition was -12.8%.
